Experimental data published in ChEMBL document CHEMBL3433997, “St. Jude Leishmania screening dataset” (2016).

How the values were obtained:
Format in all cases: functional
[1] = molecular target: Solute carrier family 2, facilitated glucose transporter member 1 (Homo sapiens) (UniProt P11166); assay: ST_JUDE_LEISH: Cytotoxicity at 2uM final concentration against transgenic Leishmania Mexicana promastigotes LmGLUT1 that are glucose transport deficient and complemented with the human glucose transporter GLUT1. Activity is measured by DNA content using SYBR green in vitro
[2] = molecular target: Hexose transporter 1 (Plasmodium falciparum) (UniProt O97467); assay: ST_JUDE_LEISH: Cytotoxicity at 2uM final concentration against transgenic Leishmania Mexicana promastigotes LmPfHT that are glucose transport deficient and complemented with the Plasmodium falciparum hexose transporter. Activity is measured by DNA content using SYBR green in vitro
[3] = molecular target: Glucose transporter (Leishmania mexicana) (UniProt O61059); assay: ST_JUDE_LEISH: Cytotoxicity at 2uM final concentration against transgenic Leishmania Mexicana promastigotes LmGT2 that are glucose transport deficient and complemented with the L. Mexicana glucose transporter 2. Activity is measured by DNA content using SYBR green in vitro

Sequence of Solute carrier family 2, facilitated glucose transporter member 1 (Homo sapiens) (P11166 whole entry): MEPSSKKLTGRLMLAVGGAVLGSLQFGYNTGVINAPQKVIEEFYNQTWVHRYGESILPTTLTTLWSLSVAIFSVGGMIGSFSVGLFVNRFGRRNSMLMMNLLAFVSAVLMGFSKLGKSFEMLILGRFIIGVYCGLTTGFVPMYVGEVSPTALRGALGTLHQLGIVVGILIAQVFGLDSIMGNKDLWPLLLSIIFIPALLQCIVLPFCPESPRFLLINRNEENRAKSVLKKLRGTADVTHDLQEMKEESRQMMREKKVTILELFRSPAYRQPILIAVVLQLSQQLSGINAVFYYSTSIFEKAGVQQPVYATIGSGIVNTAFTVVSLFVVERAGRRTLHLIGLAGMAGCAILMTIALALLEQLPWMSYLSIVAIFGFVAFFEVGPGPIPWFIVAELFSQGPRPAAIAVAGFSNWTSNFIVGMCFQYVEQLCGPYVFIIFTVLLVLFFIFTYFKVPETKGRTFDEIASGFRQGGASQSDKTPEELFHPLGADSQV

| SMILES | inhibition [1] | inhibition [2] | inhibition [3] |
| --- | --- | --- | --- |
| OC(CNC1CCCCC1)Cn1c2ccc(Br)cc2c2cc(Br)ccc21 (centres undefined) | 0.51% | 0.28% | 0.64% |
| O=C(NC1CCCCC1)c1csc(C2CCCN(C(=O)c3ccc(O)c(-c4cccc(C(F)(F)F)c4)c3)C2)n1 (centres undefined) | 0.87% | 1.44% | -0.33% |
| CC(CN1CCN(C)CC1)C(=O)Nc1cccc(-c2cccc(-c3nc4cc(F)ccc4[nH]3)c2)c1 (centres undefined) | 6.87% | 5.83% | 5.91% |
| COc1ccc(C(=O)NCC(C)(C)c2nc(-c3ccc(Cl)c(O)c3)c(-c3ccncc3)[nH]2)cc1OCCN(C(C)C)C(C)C | -1.11% | -0.86% | -1.98% |
| C=CCn1c(Sc2ccc(C#N)c([N+](=O)[O-])c2)nnc1-c1cc(OC)cc(OC)c1 | 12.5% | 13.4% | 10.9% |
| Cc1nc(C)c(-c2ccc(C(=O)c3ccc(Cl)cc3)cc2)c(O)c1Cl | 8.16% | 10.4% | 9.25% |
| O=C(Nc1cc(F)cc(F)c1)N[C@H]1CCN(CCCCCNC(=O)C2CC2c2ccc(Cl)c(Cl)c2)C1 (some centres undefined) | -0.04% | 0.55% | -1.55% |
| N#Cc1c(N2CCN(c3ccc(F)cc3)CC2)nc(N)c2c(N)nc3c(c12)CC(=O)N3C1CC1 | -2.19% | 5.18% | 13.5% |
| CN1CCN(CC(=O)Nc2ccc(-c3ccc(-c4nc5cc(C(F)(F)F)ccc5[nH]4)s3)cc2)CC1 | -0.05% | 1.22% | 1.13% |
| CC1(C)N=C(N)N=C(N)N1c1cccc(I)c1 | 0.23% | -0.04% | 0.13% |
| COc1ccc(CNCc2ccc(-c3cccc(-c4nc5cc(C(F)(F)F)ccc5[nH]4)c3)cc2)cc1 | -1.07% | -0.35% | -2.33% |
| Cc1nc(N/C=C/c2ccc(O)cc2)cc(N2CCCC2)n1 | 8.44% | 6.81% | 7.13% |
| COc1ccccc1CNC(=O)c1nn(-c2ccc(Cl)cc2)c(=O)c2ccccc12 | 4.66% | 4.83% | 3.54% |
| CC(O)C1CCCCN1C(=O)c1cccc(-c2cccc(-c3nc4cc(C(F)(F)F)ccc4[nH]3)c2)c1 (centres undefined) | -0.23% | 1.12% | -0.12% |
| Cc1[nH]c(C)c(C(F)(F)F)c(=O)c1-c1ccc(Oc2ccc(OC(F)(F)F)cc2)cc1 | 2.24% | 2.31% | 0.52% |
| COc1ccc(-c2ccc(NC(=O)c3cccc(Cl)c3)c(F)c2)cc1CNC(C)C | 9.29% | 7.16% | 4.55% |
| C=CCOC(=O)N1CCC(CNCc2cccc(-c3ccc(-c4nc5cccc(C)c5[nH]4)s3)c2)C1 (centres undefined) | -0.28% | -0.37% | -0.89% |
| COc1cc(F)c2nccc([C@@H](O)CN3CCC(NCc4cc5c(cc4F)OCCO5)CC3)c2c1 | 1.5% | 0.69% | -2.93% |
| O=S(=O)(NCCN1CCCC1)c1ccc(-c2ccccc2CNC2Cc3ccccc3C2)cc1 | 66.1% | 67.7% | 50.5% |

| SMILES | inhibition [1] | inhibition [2] | inhibition [3] |
| --- | --- | --- | --- |
| O=C(C=Cc1ccc(Cl)c(Cl)c1)NCCCCCN1CCCC(CCCNS(=O)(=O)c2ccc(Br)cc2)C1 (centres undefined) | 5.1% | 3.96% | 2.95% |
| COc1cccc2c(NN=Cc3cccc(Cl)c3)ccnc12 | 0.32% | -3.77% | 1.77% |
| CN1CCN(c2ccc(-c3cc(-c4cc(F)c(F)c(F)c4)cnc3N)cc2)CC1 | 4.36% | 1.8% | 0.2% |
| Cc1cc(Oc2ccc(-n3ccnc3)cc2)nc(N2CCN(CCCN3CCCC3)CC2)n1 | 4% | 5.53% | 2.69% |
| Cc1cc2c(cc1C(F)(F)F)N(C(=O)Nc1cc(C(=O)NC3CCN(Cc4ccccc4)C3)cc(C(F)(F)F)c1)CC2 (centres undefined) | 6.43% | 6.1% | 7.35% |
| CN(C)CCCOc1ccc(-c2nc(-c3ccc4c(c3)CCC4=NO)c(-c3ccncc3)[nH]2)cc1 | 2.55% | 2.33% | 1.24% |
| Cn1c(NCc2cc(F)cc3c2OCOC3)nc2cc(Nc3ccnc(Nc4cccc(CS(C)(=O)=O)c4)n3)ccc21 | -1.66% | 1.11% | 1.18% |
| CS(=O)(=O)c1ccc(CNCc2ccc(-c3ccc(-c4nc5cc(C(F)(F)F)ccc5[nH]4)s3)cc2)cc1 | 12% | 10.7% | 9.87% |
| O=C(c1cc(-c2cccs2)n[nH]1)N1CCN(S(=O)(=O)c2ccc(Br)cc2)CC1 | 0.07% | 3.88% | 2.13% |
| COc1ccc2nccc([C@@H](O)CN3CCC(NCc4ccc5c(c4)NC(=O)C(C)S5)CC3)c2c1 (some centres undefined) | 12.2% | 1.99% | 4.38% |
| O=C(Nc1ccc(OC2CCN(Cc3ccsc3)C2)c(Cl)c1)c1ccsc1 (centres undefined) | 2.57% | 2.64% | 1.08% |
| Cc1cc(C)nc(-n2[nH]c(C)c(Cc3ccc(C(C)(C)C)cc3)c2=O)n1 | 4.87% | 5.45% | 2.9% |
| O=C(/C=C/c1ccc(Cl)c(Cl)c1)N1CCC(CCCN2CCC(c3c[nH]c4ccc(O)cc34)CC2)CC1 | 25.3% | 17.4% | 14% |
| CC(CN1CCN(C)CC1)C(=O)Nc1ccc(-c2ccc(-c3nc4cc(F)ccc4[nH]3)cc2)cc1 (centres undefined) | 9.06% | 3.05% | 8.04% |
| COc1cc(C)ccc1N1CCN(CCCCNC(=O)c2ccc(NC(=O)c3ccc(Cl)cc3)cc2)CC1 | 6.85% | 6.83% | 6.92% |
| COc1ccc(C(=O)CCC(=O)N(Cc2ccc(-c3ccc(CNCCc4ccc(S(C)(=O)=O)cc4)cn3)cc2)C2CCN(Cc3ccccc3)CC2)cc1F | 4.03% | 5.85% | 2.72% |
| CN1CCN(c2ccnc3ccc(NC(=O)Nc4ccc5c(c4)CCC5=O)cc23)CC1 | 3.7% | 2.43% | 5.45% |
| O=C(NCC1CCN(CC2CCCCC2)C1)c1cc(-c2cccc(Cl)c2)cs1 (centres undefined) | 2.86% | 1.57% | 1.14% |
| Fc1ccc2[nH]c(-c3cccc(-c4cccc(CNCCc5ccncc5)c4)c3)nc2c1 | 11.1% | 10.6% | 12.9% |
